Shown is part of a subset that was picked to be rich in hits.
RE007 growth inh – less growth of the S. pombe RE007 Vpr strain | S. pombe RE007 Vpr strain, BacTiter-Glo ATP luminescence, 24 h | Potency, µM (top dose mostly 92.2 µM), actives largely listed as inhibitors | 0.21% of 360,000 active | AID 651644; active = well fitted falling curve with a large enough effect; inconclusive = small, poorly fitted or top-dose-only effect; inactive = no such curve, though single readings can be large or run the other way; note: nearly all actives have a fitted effect of over 50% in size
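Fission yeast strain RE007, carrying one chromosomally integrated HIV-1 vpr copy, was seeded at OD 0.01 in PMG+AL medium with 23 nL pinned compound. After 24 h at 30 °C and 99% humidity, viability was read by BacTiter-Glo luminescence.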
Cycloheximide cs – counter-screen for Shiga toxin inhibitors: cycloheximide protein synthesis inhibition | 12% of 300,000 active | max response, % | cell reporter, cycloheximide protein synthesis inhibition counterscreen | AID 2314; in the data active = max response mostly above about 13%, no sharp cut-off; inactive = mostly below about 14%; note: read at 38.3 µM for the half of the compounds with a filed dose
FBPA Giardia inh – Giardia lamblia aldolase inhibition; purified Giardia FBPA; Potency, µM (series often up to 59.6 µM), actives largely listed as inhibitors; 0.71% of 290,000 active; AID 2451; note: nearly all actives have a fitted effect of over 55% in size
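Giardia FBPA (40 nM reagent) was preincubated 10 min at RT with compound (up to 57.5 uM final), then substrate plus GAPDH/TPI/NAD/arsenate coupling system with diaphorase/resazurin was added; resorufin fluorescence (525/598 nm) was read after 20 min.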
TbPYK inhibitor – inhibitors of Trypanosoma brucei pyruvate kinase; TbPYK enzyme, Kinase-Glo Plus ATP luminescence, 45 min; AID 624173; 0.12% of 410,000 active; Potency, µM (series often up to 76.8 µM), actives largely listed as inhibitors; Q57TT1; note: nearly all actives have a fitted effect of over 50% in size
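Enzyme and substrate buffer are dispensed first and compound is pin-transferred. ADP at 130 uM final then starts the reaction, which runs 45 min at room temperature. Detection reagent is added for 10 min before luminescence is imaged.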
Shiga toxin inh – Shiga toxin inhibition; 9.2% of 290,000 active; Vero cells, Shiga toxin protein synthesis inhibition reporter; inhibition, % at 38.7 µM; AID 2315; in the data active = inhibition mostly above about 28%, no sharp cut-off; inactive = mostly below about 43%
LmPK inh – inhibitors of Leishmania mexicana pyruvate kinase. Potency, µM (titrated, usually from 57.5 µM), most hits filed as inhibitors. purified LmPK, Kinase-Glo ATP luminescence, 1 h. Q27686. 0.37% of 290,000 active
Target sequence (Q27686 whole entry, looked up): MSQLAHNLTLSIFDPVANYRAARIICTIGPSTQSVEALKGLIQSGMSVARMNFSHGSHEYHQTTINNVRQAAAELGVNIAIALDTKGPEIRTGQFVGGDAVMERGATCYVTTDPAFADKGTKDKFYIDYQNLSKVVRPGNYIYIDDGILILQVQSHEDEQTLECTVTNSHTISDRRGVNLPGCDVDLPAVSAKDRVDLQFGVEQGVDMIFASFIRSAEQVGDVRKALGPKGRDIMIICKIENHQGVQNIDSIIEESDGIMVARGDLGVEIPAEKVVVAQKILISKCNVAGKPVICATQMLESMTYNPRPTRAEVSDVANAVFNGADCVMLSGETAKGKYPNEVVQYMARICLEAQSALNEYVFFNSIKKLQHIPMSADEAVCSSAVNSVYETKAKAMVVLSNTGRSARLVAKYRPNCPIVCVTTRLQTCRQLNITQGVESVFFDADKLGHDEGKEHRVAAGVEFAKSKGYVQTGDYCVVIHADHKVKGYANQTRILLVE
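qHTS format; LmPK 0.1 nM; substrates PEP 0.5 mM and ADP 0.1 mM. One-hour room-temperature incubation, then coupled luciferase luminescence; 0.5 nM enzyme wells mark activation.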
Of the large screens only hits and unclear results are named; the others gave an inactive call. Unless noted, calls come from the whole dose curve; as a rule, active = well fitted curve in the direction sought with a large enough effect; inconclusive = small, poorly fitted or top-dose-only effect, or another doubt; inactive = no such curve, though single readings can be large; an effect the other way counts as inactive or inconclusive.

COc1ccc(CN2C(=O)c3cccnc3C2=O)cc1S(=O)(=O)NCc1ccco1	Cycloheximide cs 21.0, Shiga toxin inh 51.2
COc1ccc(C2c3[nH]c4ccccc4c3CCN2C(=O)c2cc3ncccn3n2)c(F)c1 (configuration not stated)	none
COc1ccc(CCNC(=O)Cc2c(C)c3cc4c(C)coc4c(C)c3oc2=O)cc1	none (no result: RE007 growth inh, Cycloheximide cs, FBPA Giardia inh, Shiga toxin inh, LmPK inh)
CCS(=O)(=O)c1ccc2oc(Nc3ccc(OC)cc3)nc2c1	none
COc1ccc(N/C=C/C(=O)c2cc(OC)c(OC)c(OC)c2)cc1	Cycloheximide cs 17 (no result: Shiga toxin inh)
COc1ccc(C2CC(=O)N3CN(C4CCCCC4)CSC3=C2C#N)c(OC)c1 (configuration not stated)	TbPYK inhibitor 18µM (no result: RE007 growth inh, Cycloheximide cs, FBPA Giardia inh, Shiga toxin inh, LmPK inh)
Cc1cc(C)n(Cc2cccc(C(=O)N/N=C/c3ccncc3)c2)n1	none (no result: FBPA Giardia inh)
COc1ccc(NC(=S)Nc2cccc3ccccc23)cc1OC	Cycloheximide cs 30
COc1cc(OC)cc(-c2c(-c3cccs3)c3cc(-c4cccc5[nH]ccc45)ccc3n2C)c1	none (no result: Cycloheximide cs, FBPA Giardia inh, Shiga toxin inh, LmPK inh)
O=c1c2c(nc3cc(-c4ccc(F)cc4)[nH]n13)CCCC2	Cycloheximide cs 39.4, Shiga toxin inh 73.9
CN1C(=O)CC(N2CCN(CCN=CC3=C(O)CC(C)(C)CC3=O)CC2)C1=O (configuration not stated)	none
Cc1cccc(C)c1NC(=O)c1ccc2c(c1)N(Cc1cccc(Cl)c1)C(=O)c1ccccc1S2=O (configuration not stated)	none (no result: RE007 growth inh, Cycloheximide cs, FBPA Giardia inh, Shiga toxin inh, LmPK inh)
Cc1cc(=O)oc2cc(Nc3ccccc3)ccc12	Cycloheximide cs 60, Shiga toxin inh 55
Cc1cc(C)c2nc(Cl)c(Cl)nc2c1	none
O=C(CSc1nnc(SCc2ccccc2)s1)N/N=C/C=C/c1ccccc1[N+](=O)[O-]	none
COc1ccc(NC(=O)c2ccc(-c3ccccc3Cl)o2)cc1	Cycloheximide cs 42.8
C/C(=N\NC(=S)Nc1ccccc1C)c1cc2ccccc2o1	Cycloheximide cs 17, Shiga toxin inh 26
N#C/C(=C\c1ccc(OCc2cccc(C(=O)O)c2)cc1)C(=O)NCc1ccco1	Cycloheximide cs 52, Shiga toxin inh 101
N#Cc1c(NC(=O)CS(=O)(=O)c2ccc(Cl)cc2)sc2c1CCCCC2	none (no result: RE007 growth inh, Cycloheximide cs, FBPA Giardia inh, Shiga toxin inh, LmPK inh)
O=C(CSc1cnc2ccccc2n1)c1ccc(F)cc1	Cycloheximide cs 60, Shiga toxin inh 65
O=C1CC(N2CCN(c3ccccc3Cl)CC2)C(=O)N1c1cccc(F)c1 (configuration not stated)	RE007 growth inh 35µM
C#CCOc1ccccc1C(N)=O	none
Cc1ccc(COc2ccc(Br)cc2/C=N/O)cc1	RE007 growth inh 32µM, Cycloheximide cs 31
O=C(c1ccc2oc(CCCc3ccccc3)nc2c1)N1CCCC(CCCO)C1 (configuration not stated)	Cycloheximide cs 29.9, Shiga toxin inh 47.1 (no result: FBPA Giardia inh)
CC(C)Sc1ncc(Cl)c(C(=O)Nc2ccc(S(=O)(=O)N3CCCCC3)cc2)n1	none (no result: RE007 growth inh, Cycloheximide cs, FBPA Giardia inh, Shiga toxin inh, LmPK inh)
CN(CC(=O)NC(=O)NCc1ccccc1)Cc1ccc(Cl)c(Cl)c1	RE007 growth inh inconclusive
CC1CCCCC1NC(=O)CN1CCC(NC(=O)C(C)(C)C)CC1 (configuration not stated)	none (no result: Cycloheximide cs, FBPA Giardia inh, Shiga toxin inh, LmPK inh)
COc1ccc(/C=C/C2=NN(C)C(=O)CC2)cc1	Cycloheximide cs 34.5, Shiga toxin inh 54.2
Cc1ccc2nc(C(=O)N3CCCC(Nc4ccc(F)cc4)C3)cn2c1 (configuration not stated)	Cycloheximide cs 28, Shiga toxin inh 81 (no result: FBPA Giardia inh)
Cc1cc(N(C)C)ccc1N=Nc1ccc2ncccc2c1	Cycloheximide cs 52, Shiga toxin inh 95 (no result: RE007 growth inh)
COc1cc(OC)c(NC(=O)Cc2cccs2)cc1Cl	none
CN(C(=O)c1ccccn1)c1nnc(-c2cnccn2)s1	Cycloheximide cs 40
CCCn1cnc2c(sc3nc4c(cc32)CSC(C)(C)C4)c1=O	Cycloheximide cs 25, Shiga toxin inh 37
CCCN1C(=O)/C(=C/c2ccc(C)s2)NC1=S	RE007 growth inh inconclusive, Cycloheximide cs 20
CC(=O)c1cccc(NC(=O)NC2CCCCCCC2)c1	Cycloheximide cs 36.0
CCOC(=O)c1cc(-c2ccccc2)n(-c2cccc(C(=O)Nc3ccc(OCC)cc3)c2)c1C	none (no result: RE007 growth inh, Cycloheximide cs, FBPA Giardia inh, Shiga toxin inh, LmPK inh)
CC1Cc2nc(SCC(=O)Nc3ccc4c(c3)OCO4)n(Cc3ccccc3)c(=O)c2S1 (configuration not stated)	Cycloheximide cs 56, Shiga toxin inh 83
Cc1cccc(-n2ncc3c(NNC(=O)c4ccco4)ncnc32)c1	Cycloheximide cs 20
CN(Cc1ccccc1)C(=O)c1csc([C@@H]2C[C@H](O)[C@@H](CO)O2)n1	none (no result: Cycloheximide cs, FBPA Giardia inh, Shiga toxin inh, LmPK inh)
COc1cccc2c1C(=O)CC(c1ccccc1)O2 (configuration not stated)	none (no result: RE007 growth inh, Cycloheximide cs, TbPYK inhibitor, Shiga toxin inh, LmPK inh)
CN(C)C(=O)c1cc(-c2ccccc2)no1	Cycloheximide cs 22.4, Shiga toxin inh 52.9
O=C(CSCc1ccc(Br)cc1)NC1CC1	none
COc1ccc(-c2cn3nc(SCC(=O)Nc4cccc(C)c4C)ccc3n2)cc1	none (no result: RE007 growth inh, Cycloheximide cs, FBPA Giardia inh, Shiga toxin inh, LmPK inh)
CCCNC(=O)Nc1ccc2c(c1)nc(C)n2C	none
CCOC(=O)c1c(C)oc2nc(C)nc(NCc3ccc(F)cc3)c12	none (no result: RE007 growth inh, Cycloheximide cs, FBPA Giardia inh, Shiga toxin inh, LmPK inh)
COc1ccc2oc(=O)c(C(=O)NCC3CCCO3)cc2c1 (configuration not stated)	Cycloheximide cs 28.9
c1ccc(CCCN2CCOCC2)cc1	FBPA Giardia inh inconclusive
COc1ccc(-c2cc(C(=O)N3CCCCCC3)no2)cc1OC	Cycloheximide cs 30, Shiga toxin inh 52
CC(C)CCNC(=O)c1cccc(Nc2nc3ccccc3n3nnnc23)c1	none (no result: RE007 growth inh, Cycloheximide cs, FBPA Giardia inh, Shiga toxin inh, LmPK inh)
Cc1ccc(OC(=O)c2ccc(C)c(C)c2)cn1	Cycloheximide cs 34, Shiga toxin inh 52
Cc1cc(C)cc(Nc2ncc3c(n2)CCCC3=O)c1	Cycloheximide cs 17
Cc1ccc(C2(c3ccccc3)NC(=O)N(CC(=O)NCc3ccccc3)C2=O)cc1C (configuration not stated)	none (no result: Cycloheximide cs, FBPA Giardia inh, Shiga toxin inh, LmPK inh)
Cn1c2ccccc2c2ccc3c(c21)C(=O)C=CC3=O	TbPYK inhibitor 22.4µM (no result: Cycloheximide cs, FBPA Giardia inh, Shiga toxin inh, LmPK inh)
CCN1C(=O)C(Cc2nc3ccccc3c(=O)n2C)c2cc(C)ccc21 (configuration not stated)	none (no result: RE007 growth inh, Cycloheximide cs, FBPA Giardia inh, Shiga toxin inh, LmPK inh)
Cc1cc(S(=O)(=O)Nc2cc3c(cc2N2CCOCC2)n(C)c(=O)c(=O)n3C)ccc1F	none (no result: RE007 growth inh, Cycloheximide cs, FBPA Giardia inh, Shiga toxin inh, LmPK inh)
Cc1ccsc1/C=N/NC(=O)C(N)=O	Cycloheximide cs 35
CC(C)OC(=O)CSc1nc2ccccc2s1	Cycloheximide cs 49, Shiga toxin inh 64
COc1cc(NC(=O)c2cc(-c3cccc(Cl)c3)on2)c(OC)cc1Cl	none (no result: RE007 growth inh, Cycloheximide cs, FBPA Giardia inh, Shiga toxin inh, LmPK inh)
CCOC(=O)c1ccc(N/C=C/C(=O)c2ccc(OC)cc2)cc1	none
CC(C)c1nc2cc(C(=O)N3CCN(c4cnccn4)CC3)ccc2o1	Cycloheximide cs 27.3 (no result: FBPA Giardia inh)
